Out of some 5,500 compounds screened, about 2,000 (36%) were called active. Roughly 18% stayed inconclusive and do not appear here. No stated cut-off is given here; in the data, active means normalized growth mostly below about 0.91 (no sharp cut-off); inconclusive means no clear call, values can overlap the other calls; inactive means mostly above about 0.92. Some of the results follow.
Experiment: chemical genetic growth profiling, strain panel (AID 1159580);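 further: tested at 20 µM; growth read once vehicle control cultures reached saturation at 30 °C; 1 = growth at the plate median or of vehicle wells; lower values mean less growth of the strain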
Conditions: growth OD
[1] = S. cerevisiae deletion strains, locus YGR078C, strain PAC10, active compounds read low
[2] = S. cerevisiae deletion strains, locus YMR263W, strain SAP30, active compounds read low
[3] = S. cerevisiae deletion strains, locus YNL153C, strain GIM3, active compounds read low
[4] = S. cerevisiae deletion strains, locus YNL322C, strain KRE1, active compounds read low
[5] = S. cerevisiae deletion strains, locus YPL055C, strain LGE1, active compounds read low
[6] = S. cerevisiae deletion strains, locus YPL241C, strain CIN2, active compounds read low

Measured: normalized growth

CC1=C(C(=O)O)N2C(=O)[C@@H](NC(=O)C(N)C3=CCC=CC3)[C@H]2SC1 (stereo partly drawn)
inactive: S. cerevisiae deletion strains, locus YAL040C, strain CLN3, active compounds read low 1.02 | S. cerevisiae deletion strains, locus YDR363W, strain ESC2, active compounds read low 1.03 | S. cerevisiae deletion strains, locus YER002W, strain NOP16, active compounds read low 1.02 | [1] 1.01 | [2] 1.03 | [3] 1.01 | S. cerevisiae deletion strains, locus YNL175C, strain NOP13, active compounds read low 1.02 | S. cerevisiae deletion strains, locus YNL197C, strain WHI3, active compounds read low 1.03 | S. cerevisiae deletion strains, locus YNL224C, strain SQS1, active compounds read low 1.01 | [4] 1.03 | S. cerevisiae deletion strains, locus YOR083W, strain WHI5 (second series), active compounds read low 1.04 | [5] 1.02 | [6] 1.01

CN=C1CN(O)C(c2ccccc2)=c2cc(Cl)ccc2=N1
inactive: S. cerevisiae deletion strains, locus YAL013W, strain DEP1, active compounds read low 0.989 | S. cerevisiae deletion strains, locus YBR021W, strain FUR4, active compounds read low 1.06 | S. cerevisiae deletion strains, locus YBR229C, strain ROT2, active compounds read low 0.969 | S. cerevisiae deletion strains, locus YCL029C, strain bik1, active compounds read low 0.981 | S. cerevisiae deletion strains, locus YDL035C, strain GPR1, active compounds read low 1.01 | S. cerevisiae deletion strains, locus YDL074C, strain BRE1, active compounds read low 0.965 | S. cerevisiae deletion strains, locus YDL101C, strain DUN1, active compounds read low 0.974 | S. cerevisiae deletion strains, locus YDL134C, strain PPH21, active compounds read low 0.983 | S. cerevisiae deletion strains, locus YDL185W, strain tfp1, active compounds read low 0.946 | S. cerevisiae deletion strains, locus YDL192W, strain arf1, active compounds read low 0.983 | S. cerevisiae deletion strains, locus YDR101C, strain arx1, active compounds read low 1.01 | S. cerevisiae deletion strains, locus YDR150W, strain NUM1, active compounds read low 0.971 | S. cerevisiae deletion strains, locus YDR162C, strain NBP2, active compounds read low 0.94 | S. cerevisiae deletion strains, locus YDR318W, strain mcm21, active compounds read low 1.01 | S. cerevisiae deletion strains, locus YDR388W, active compounds read low 0.983 | S. cerevisiae deletion strains, locus YDR502C, strain sam2, active compounds read low 0.971 | S. cerevisiae deletion strains, locus YEL061C, strain CIN8, active compounds read low 0.985 | S. cerevisiae deletion strains, locus YER110C, active compounds read low 0.985 | S. cerevisiae deletion strains, locus YER155C, strain BEM2, active compounds read low 0.997 | S. cerevisiae deletion strains, locus YER167W, strain BCK2, active compounds read low 1 | S. cerevisiae deletion strains, locus YGL078C, strain dbp3, active compounds read low 0.975 | S. cerevisiae deletion strains, locus YGL086W, strain mad1, active compounds read low 1 | S. cerevisiae deletion strains, locus YGL248W, strain PDE1, active compounds read low 0.978 | [1] 0.978 | S. cerevisiae deletion strains, locus YGR135W, strain pre9, active compounds read low 0.955 | S. cerevisiae deletion strains, locus YGR229C, strain SMI1, active compounds read low 0.993 | S. cerevisiae deletion strains, locus YGR252W, strain gcn5, active compounds read low 1.06 | S. cerevisiae deletion strains, locus YHR030C, strain SLT2, active compounds read low 1 | S. cerevisiae deletion strains, locus YHR079C, strain IRE1 (second series), active compounds read low 0.991 | S. cerevisiae deletion strains, locus YHR094C, strain hxt1, active compounds read low 0.987 | S. cerevisiae deletion strains, locus YHR129C, strain ARP1, active compounds read low 0.992 | S. cerevisiae deletion strains, locus YHR200W, strain rpn10, active compounds read low 0.983 | S. cerevisiae deletion strains, locus YIL066C, strain RNR3, active compounds read low 0.97 | S. cerevisiae deletion strains, locus YIL073C, strain SPO22, active compounds read low 1.02 | S. cerevisiae deletion strains, locus YIL125W, strain kgd1, active compounds read low 0.978 | S. cerevisiae deletion strains, locus YIR030C, strain dcg1, active compounds read low 0.985 | S. cerevisiae deletion strains, locus YJL095W, strain BCK1, active compounds read low 0.981 | S. cerevisiae deletion strains, locus YJL134W, strain LCB3, active compounds read low 0.997 | S. cerevisiae deletion strains, locus YJL168C, strain set2, active compounds read low 0.984 | S. cerevisiae deletion strains, locus YJL187C, strain SWE1 (second series), active compounds read low 0.959 | S. cerevisiae deletion strains, locus YJR043C, strain POL32, active compounds read low 1.03 | S. cerevisiae deletion strains, locus YJR075W, strain HOC1, active compounds read low 0.988 | S. cerevisiae deletion strains, locus YKL009W, strain mrt4, active compounds read low 0.982 | S. cerevisiae deletion strains, locus YKL068W, active compounds read low 0.988 | S. cerevisiae deletion strains, locus YKL085W, strain MDH1 (second series), active compounds read low 0.978 | S. cerevisiae deletion strains, locus YKL085W, strain MDH1, active compounds read low 0.978 | S. cerevisiae deletion strains, locus YKL190W, strain CNB1, active compounds read low 0.979 | S. cerevisiae deletion strains, locus YKR001C, strain vps1, active compounds read low 0.998 | S. cerevisiae deletion strains, locus YLR039C, strain RIC1, active compounds read low 0.973 | S. cerevisiae deletion strains, locus YLR058C, strain SHM2, active compounds read low 0.983 | S. cerevisiae deletion strains, locus YLR102C, strain apc9, active compounds read low 0.976 | S. cerevisiae deletion strains, locus YLR262C, strain YPT6, active compounds read low 0.969 | S. cerevisiae deletion strains, locus YLR268W, strain sec22, active compounds read low 0.991 | S. cerevisiae deletion strains, locus YLR330W, strain CHS5, active compounds read low 0.998 | S. cerevisiae deletion strains, locus YLR342W, strain FKS1 (second series), active compounds read low 1.06 | S. cerevisiae deletion strains, locus YLR371W, strain rom2, active compounds read low 0.969 | S. cerevisiae deletion strains, locus YLR418C, strain cdc73, active compounds read low 0.951 | S. cerevisiae deletion strains, locus YML016C, strain PPZ1, active compounds read low 0.988 | S. cerevisiae deletion strains, locus YML032C, strain rad52, active compounds read low 0.989 | S. cerevisiae deletion strains, locus YML124C, strain tub3, active compounds read low 0.984 | S. cerevisiae deletion strains, locus YMR078C, strain ctf18, active compounds read low 0.98 | [2] 0.957 | S. cerevisiae deletion strains, locus YMR307W, strain GAS1, active compounds read low 1.06 | S. cerevisiae deletion strains, locus YNL067W, strain RPL9B, active compounds read low 0.974 | S. cerevisiae deletion strains, locus YNL128W, strain TEP1, active compounds read low 0.966 | [3] 0.962 | S. cerevisiae deletion strains, locus YNL233W, strain BNI4, active compounds read low 0.98 | S. cerevisiae deletion strains, locus YNL250W, strain rad50, active compounds read low 0.981 | S. cerevisiae deletion strains, locus YNL271C, strain bni1, active compounds read low 0.985 | S. cerevisiae deletion strains, locus YNL298W, strain CLA4, active compounds read low 0.977 | S. cerevisiae deletion strains, locus YNL307C, strain MCK1, active compounds read low 0.999 | [4] 0.987 | S. cerevisiae deletion strains, locus YNR052C, strain pop2, active compounds read low 0.985 | S. cerevisiae deletion strains, locus YOL006C, strain TOP1, active compounds read low 0.949 | S. cerevisiae deletion strains, locus YOL012C, strain htz1 0.854 | S. cerevisiae deletion strains, locus YOL147C, strain pex11, active compounds read low 0.995 | S. cerevisiae deletion strains, locus YOR061W, strain CKA2, active compounds read low 0.969 | S. cerevisiae deletion strains, locus YOR069W, strain VPS5, active compounds read low 1 | S. cerevisiae deletion strains, locus YOR136W, strain idh2, active compounds read low 0.988 | S. cerevisiae deletion strains, locus YOR144C, strain elg1, active compounds read low 0.984 | S. cerevisiae deletion strains, locus YOR184W, strain ser1, active compounds read low 1.01 | S. cerevisiae deletion strains, locus YOR316C, strain cot1, active compounds read low 0.975 | [5] 0.934 | [6] 0.99 | S. cerevisiae deletion strains, locus YPR119W, strain clb2, active compounds read low 0.989 | S. cerevisiae deletion strains, locus YPR141C, strain kar3, active compounds read low 0.962 | S. cerevisiae deletion strains, locus YPR163C, strain tif3, active compounds read low 0.988 | S. cerevisiae deletion strains, locus YPR167C, strain met16, active compounds read low 0.983 | S. cerevisiae deletion strains, strain wtn01, active compounds read low 0.984 | S. cerevisiae strains, strain wild type, active compounds read low 0.994
